PubChem BioAssay (EPA / NIEHS)
“And” between values parts separate entries of the source, which are not always exact repeats. Equal values may be shown once. Inconclusive results are not listed. The source made the active and inactive calls. Rule for the calls: active = hit-call score of the fitted dose curve at least 0.9, where 1 is the maximum; inconclusive = response in the unintended direction; inactive = score below 0.9.

Key:
[1] = ArunA_Migration_hNP: ArunA Biomedical's Oris Neuroprogenitor (hNP) Cell Migration Assay (AID 2283754)
Method in brief: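 Readout is calcein-AM fluorescence (ex494/em517) of cells migrating into the detection zone, relative to DMSO. hNP1 cells (H9-derived) grown on Matrigel behind stoppers 16 h, then stoppers pulled and chemical applied 72 h; cytochalasin D as control.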

[2] = ArunA_Migration_hNC: ArunA Biomedical's Oris Neural Crest (hNC) Cell Migration Assay (AID 2283755)
Method in brief: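 Calcein-AM fluorescence (ex494 nm/em 517 nm) in the stopper-defined detection zone quantifies migration of hNC cells after 72 h chemical exposure; 60,000 cells/well plated on Matrigel with LIF and bFGF, 16 h pre-incubation. DMSO baseline.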

[3] = ArunA_NOG_NucleusCount: ArunA Biomedical's Neurite Outgrowth (NOG) Assay for Nucleus Count (AID 2283756)
Method in brief: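 Viable neuron count, from Hoechst nuclei passing size and intensity gates, imaged at 20x on differentiated H9-derived human neurons. Exposure lasted 48 h from seeding; activity was scored relative to DMSO.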

[4] = ArunA_NOG_BranchPointsPerNeurite: ArunA Biomedical's Neurite Outgrowth (NOG) Assay for Branch Points Per Neurite (AID 2283759)
Method in brief: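 Automated image analysis traced neurites (processes >10 um) from valid cell bodies after Hoechst and βIII-tubulin staining. hNN cells from H9 embryonic stem cells, 48 h exposure. Fitted bidirectionally against DMSO.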

[5] = biological target: Luciferin 4-monooxygenase (Photinus pyralis) (UniProt P08659); test: CCTE_Simmons_QuantiLum_inhib_2: CCTE's Firefly Luciferase Inhibition Assay, Simmons Lab (AID 2283767);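 for AC50: potency for inhibitors that lower luciferase luminescence relative to DMSO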
Sequence of Luciferin 4-monooxygenase (Photinus pyralis) (P08659 whole entry, looked up): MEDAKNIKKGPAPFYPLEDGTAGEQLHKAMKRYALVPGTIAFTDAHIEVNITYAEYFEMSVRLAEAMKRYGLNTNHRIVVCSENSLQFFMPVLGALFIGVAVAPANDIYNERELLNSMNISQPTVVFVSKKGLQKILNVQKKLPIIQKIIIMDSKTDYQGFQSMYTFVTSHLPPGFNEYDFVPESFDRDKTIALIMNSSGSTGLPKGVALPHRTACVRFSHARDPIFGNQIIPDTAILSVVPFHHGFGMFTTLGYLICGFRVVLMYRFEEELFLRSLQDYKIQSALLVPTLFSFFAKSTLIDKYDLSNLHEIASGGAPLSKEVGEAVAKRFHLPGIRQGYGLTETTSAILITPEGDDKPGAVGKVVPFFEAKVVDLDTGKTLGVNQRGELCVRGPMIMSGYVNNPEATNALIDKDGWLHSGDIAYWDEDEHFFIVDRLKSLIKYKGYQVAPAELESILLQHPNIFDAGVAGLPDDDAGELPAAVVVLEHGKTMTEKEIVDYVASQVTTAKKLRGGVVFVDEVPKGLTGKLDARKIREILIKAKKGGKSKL
Method in brief: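 Cell-free QuantiLum luciferase, 5 ng/well; compounds 5 nM–87.5 uM final, 8 conc, 0.5% DMSO; 30 min, 37C, dark. Detection reagent (150 uM D-luciferin, 147 uM dATP, CoA, DTT, pH 7.8 final) injected per well, kinetic luminescence. Triplicate biological replicates.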

[6] = ACEA_AR_agonist_AUC_viability: ACEA Biosciences xCELLigence Real-Time Cell Analysis on Androgen Receptor Agonism for Viability (AID 2283775);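 for AC50: viability read 80 hours after compound addition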
Method in brief: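 Viability endpoint from xCELLigence impedance in 22Rv1 prostate cells at 80 h. Eight-point series, 100 uM maximum final.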

[7] = ACEA_AR_antagonist_AUC_viability: ACEA Biosciences xCELLigence Real-Time Cell Analysis on Androgen Receptor Antagonism for Viability (AID 2283776);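 note: 22Rv1 human prostate cancer cells growing on impedance electrode plates; area under impedance growth curve at 80 h after dosing as viability; hits lower the growth signal relative to DMSO meaning cytotoxicity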
Method in brief: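 Viability endpoint from label-free cell-index monitoring: 22Rv1 cultures treated with an eight-point 1:4 dilution series starting at 100 uM final, AUC at 80 h fitted against DMSO.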

[8] = biological target: zebrafish Estrogen Receptor (ESR1), esr1 (gene 259252) (UniProt P57717); test: ATG_zfER1_XSP1: Attagene TRANS-FACTORIAL Multi-Species (XSP1) HepG2 Assay for zebrafish Estrogen Receptor (ESR1) (AID 2283772)
Sequence of zebrafish Estrogen Receptor (ESR1), esr1 (gene 259252) (P57717 whole entry, looked up, the tested form may be a part): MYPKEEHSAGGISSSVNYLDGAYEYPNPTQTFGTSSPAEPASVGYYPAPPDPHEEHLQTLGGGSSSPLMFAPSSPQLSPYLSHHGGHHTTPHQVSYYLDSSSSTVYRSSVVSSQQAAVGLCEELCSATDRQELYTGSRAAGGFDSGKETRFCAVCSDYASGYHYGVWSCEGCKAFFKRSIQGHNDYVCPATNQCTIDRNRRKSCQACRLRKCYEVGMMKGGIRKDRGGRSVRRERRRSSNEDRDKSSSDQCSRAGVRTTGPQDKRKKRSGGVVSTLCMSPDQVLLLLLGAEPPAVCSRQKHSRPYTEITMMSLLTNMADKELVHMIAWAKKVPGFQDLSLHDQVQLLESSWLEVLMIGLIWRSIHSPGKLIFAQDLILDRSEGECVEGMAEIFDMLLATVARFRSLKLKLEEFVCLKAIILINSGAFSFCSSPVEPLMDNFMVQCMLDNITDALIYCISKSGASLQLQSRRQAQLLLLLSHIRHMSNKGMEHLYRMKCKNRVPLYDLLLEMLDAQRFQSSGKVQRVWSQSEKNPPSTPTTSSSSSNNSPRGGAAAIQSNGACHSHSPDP
Method in brief: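 Transfect HepG2 with GAL4-UAS multi-reporter constructs; treat 24 h (medium carries 3 nM 6-alpha-fluorotestosterone); extract RNA, reverse-transcribe, PCR-amplify, FAM-label, digest with HpaI; resolve by capillary electrophoresis and compare against DMSO baseline.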

[9] = test system: zebrafish Estrogen Receptor (ESR2B), gene 317733; test: ATG_zfER2b_XSP1: Attagene TRANS-FACTORIAL Multi-Species (XSP1) HepG2 Assay for zebrafish Estrogen Receptor (ESR2B) (AID 2283773)
Method in brief: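 Multiplexed TRANS format in transfected HepG2 liver cells, chimeric NR-Gal4 from zebrafish ESR2B. 24 h dosing; medium contains 3 nM 6-alpha-fluorotestosterone. mRNA induction by RT-PCR/CE, positive direction vs DMSO.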

[10] = test system: frog Estrogen Receptor (ESR2), gene 100174814; test: ATG_frER2_XSP1: Attagene TRANS-FACTORIAL Multi-Species (XSP1) HepG2 Assay for frog Estrogen Receptor (ESR2) (AID 2283774)
Method in brief: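 HepG2, transient MRTU transfection (GAL4-UAS reporters, exogenous NR-Gal4 chimeras); 24 h compound exposure; 3 nM 6α-fluorotestosterone co-added; total RNA → RT-PCR → 6-FAM primer extension → HpaI → CE. Positive direction vs DMSO.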

[11] = test system: frog Estrogen Receptor (ESR1), gene 398734; test: ATG_frER1_XSP1: Attagene TRANS-FACTORIAL Multi-Species (XSP1) HepG2 Assay for frog Estrogen Receptor (ESR1) (AID 2283777)
Method in brief: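 Transient MRTU transfection, HepG2 (human liver); 24 h dosing, 3 nM 6α-fluorotestosterone co-added; RNA → RT-PCR → 6-FAM labeling → CE; upward activity vs DMSO.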

[12] = test system: zebrafish Estrogen Receptor (ESR2A), gene 317734; test: ATG_zfER2a_XSP1: Attagene TRANS-FACTORIAL Multi-Species (XSP1) HepG2 Assay for zebrafish Estrogen Receptor (ESR2A) (AID 2283778)
Method in brief: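 Transient transfection of HepG2 (human liver) with MRTU constructs; chemical dosing for 24 h; medium contained 3 nM 6-alpha-fluorotestosterone to partly stimulate AR. RT-PCR/CE fluorescence of reporter transcripts; positive direction vs DMSO.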

[13] = biological target: chicken Estrogen Receptor (ESR1), ESR1 (gene 396099) (UniProt P06212); test: ATG_chERa_XSP1: Attagene TRANS-FACTORIAL Multi-Species (XSP1) HepG2 Assay for chicken Estrogen Receptor (ESR1) (AID 2283779)
Sequence of chicken Estrogen Receptor (ESR1), ESR1 (gene 396099) (P06212 whole entry, looked up, the tested form may be a part): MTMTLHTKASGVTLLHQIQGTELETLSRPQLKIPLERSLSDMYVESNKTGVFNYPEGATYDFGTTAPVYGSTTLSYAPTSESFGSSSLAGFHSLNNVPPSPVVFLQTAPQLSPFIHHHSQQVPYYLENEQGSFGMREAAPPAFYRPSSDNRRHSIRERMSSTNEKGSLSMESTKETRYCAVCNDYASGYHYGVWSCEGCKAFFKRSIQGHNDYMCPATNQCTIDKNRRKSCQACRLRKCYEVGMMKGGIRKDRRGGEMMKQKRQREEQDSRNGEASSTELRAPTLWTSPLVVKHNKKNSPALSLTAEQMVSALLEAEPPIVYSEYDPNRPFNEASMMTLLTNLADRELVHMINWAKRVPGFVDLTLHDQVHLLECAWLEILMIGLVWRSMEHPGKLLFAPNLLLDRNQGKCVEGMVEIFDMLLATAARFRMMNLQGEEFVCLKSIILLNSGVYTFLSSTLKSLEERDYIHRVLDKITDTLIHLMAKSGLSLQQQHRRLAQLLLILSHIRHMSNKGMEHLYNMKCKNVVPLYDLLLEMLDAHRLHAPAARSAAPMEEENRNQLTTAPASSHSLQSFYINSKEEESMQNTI
Method in brief: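 Read-out: fluorescent reporter mRNA fragments resolved by capillary electrophoresis after RT-PCR and HpaI digestion. Transfected HepG2 cells carried chimeric NR-Gal4 constructs, were dosed 24 h with 3 nM 6-alpha-fluorotestosterone added, and activity was fitted upward relative to DMSO.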

[14] = test system: turtle Estrogen Receptor (ESR1), gene 101933533; test: ATG_trERa_XSP1: Attagene TRANS-FACTORIAL Multi-Species (XSP1) HepG2 Assay for turtle Estrogen Receptor (ESR1) (AID 2283781)
Method in brief: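 Transfect HepG2 with reporter units → dose chemical 24 h (medium has 3 nM 6-alpha-fluorotestosterone) → isolate RNA, RT-PCR → FAM primer extension, HpaI digest → capillary electrophoresis; gain of signal vs DMSO.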

[15] = ArunA_NOG_NeuriteLength: ArunA Biomedical's Neurite Outgrowth (NOG) Assay for Neurite Length (AID 2283757)
Method in brief: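 Total neurite length per neuron, from traced βIII-tubulin-labelled processes longer than 10 um on viable Hoechst-gated cells, was scored as decrease from DMSO. Cells were hESC (H9)-derived neurons given 48 h chemical exposure immediately after seeding.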

[16] = ArunA_NOG_NeuritesPerNeuron: ArunA Biomedical's Neurite Outgrowth (NOG) Assay for Neurites Per Neuron (AID 2283758)
Method in brief: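 Differentiated human H9-derived neurons exposed to chemicals for 48 h from seeding, then stained with Hoechst and βIII-tubulin/DyLight 488. Automated imaging counted neurites (processes >10 um) per valid neuron; loss of signal versus DMSO scored.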

[17] = test system: chicken Androgen Receptor (AR), gene 422165; test: ATG_chAR_XSP1: Attagene TRANS-FACTORIAL Multi-Species (XSP1) HepG2 Assay for chicken Androgen Receptor (AR) (AID 2283768)
Method in brief: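 Reporter mRNA read by RT-PCR with fluorescent labelling and capillary electrophoresis 24 h after chemical dosing of transiently transfected HepG2 cells. Chicken AR-Gal4 chimera, partially stimulated with 3 nM 6-alpha-fluorotestosterone; activity fitted upward relative to DMSO.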

[18] = test system: frog Androgen Receptor (AR), gene 399456; test: ATG_frAR_XSP1: Attagene TRANS-FACTORIAL Multi-Species (XSP1) HepG2 Assay for frog Androgen Receptor (AR) (AID 2283770)
[19] = test system: zebrafish Androgen Receptor (AR), gene 100005148; test: ATG_zfAR_XSP1: Attagene TRANS-FACTORIAL Multi-Species (XSP1) HepG2 Assay for zebrafish Androgen Receptor (AR) (AID 2283771)
Method in brief: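 Gain-of-signal versus DMSO was measured as reporter transcripts quantified by RT-PCR, fluorescent labelling and capillary electrophoresis after 24 h chemical exposure. The cells were HepG2 expressing a chimeric zebrafish AR-GAL4, co-stimulated with 3 nM 6-alpha-fluorotestosterone.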

With `O=C(Nc1ccc(Cl)cc1)Nc1ccc(Cl)c(Cl)c1` the AC50 [1] was 1.88 µM (active), the AC50 [2] was 1.46 µM (active) and the outcome [3] was “inactive”. The outcome [4] was “inactive”, the AC50 [5] was 15.1 µM (active) and the AC50 [6] was 6.35 µM (active). For the same compound, the AC50 [7] was 5.85 µM (active).
With `CC(C)(C)c1cc(/C=C2\SC(N)=NC2=O)cc(C(C)(C)C)c1O` the outcome [5] was “inactive” and the AC50 [6] was 13.5 µM (active).
With `C[C@]12CC[C@@H]3c4ccc(O)cc4CC[C@H]3[C@@H]1CCC2=O` the AC50 [8] was 0.0145 µM (active), the AC50 [9] was 0.00305 µM (active) and the AC50 [10] was 0.00632 µM (active). The outcome [6] was “inactive”, the AC50 [11] was 0.00311 µM (active) and the AC50 [12] was 0.00383 µM (active). For the same compound, the AC50 [13] was 0.00508 µM (active) and the AC50 [14] was 0.00309 µM (active).
In the case of `CCCCCCCCCC(=O)O`, the outcome [6] is reported as “inactive”.
With `CCCCCc1ccc(N)cc1` the outcome [5] was “inactive” and the AC50 [6] was 50 µM (active).
For `CCCCCCCCOC(=O)c1cc(O)c(O)c(O)c1`, the AC50 [1] was 1.02 µM (active) and 675 nM (active), the AC50 [2] was 120 nM (active) and 452 nM (active) and the outcome [3] was “inactive”. For the same compound, the outcome [4] was “inactive”, the AC50 [5] was 31.5 µM (active) and the AC50 [6] was 35.3 µM (active).
In the case of `O=C1CCC(C2CCCCC2)CC1`, the AC50 [5] is reported as 3.38 µM (active) and the AC50 [6] is reported as 50 µM (active).
For `CC(C)(c1cc(Br)c(O)c(Br)c1)c1cc(Br)c(O)c(Br)c1`, the outcome [2] was “inactive”, the outcome [15] was “inactive” and the outcome [16] was “inactive”. The outcome [5] was “inactive”, the outcome [17] was “inactive” and the outcome [18] was “inactive”. For the same compound, the outcome [19] was “inactive”, the outcome [9] was “inactive” and the AC50 [10] was 11.8 µM (active). For the same compound, the AC50 [6] was 25 µM (active), the outcome [11] was “inactive” and the outcome [12] was “inactive”. The outcome [13] was “inactive” and the outcome [14] was “inactive”.
For `NCc1cccc(C2CCN(C(=O)c3ccc(C#Cc4ccccc4F)o3)CC2)c1`, the outcome [5] was “inactive”, the AC50 [6] was 21.2 µM (active) and the AC50 [7] was 22.1 µM (active).
For `NC(=O)c1nc(-c2cccc(-c3cc(F)ccc3OCC(F)(F)C(F)(F)F)c2)n[nH]1`, the AC50 [6] was 24.6 µM (active).
With `O=c1c(-c2ccc(O)cc2)coc2cc(O)cc(O)c12` the AC50 [5] was 7.86 µM (active) and the AC50 [6] was 62.9 µM (active).
